Bioassay records (PubChem)
Hits are enriched below; roughly 19% of the tested compounds scored in any of these assays.
DT40 TDP1 no CPT: qHTS for Inhibitors of human tyrosyl-DNA phosphodiesterase 1 (TDP1): qHTS in cells in absence of CPT. DT40 Tdp1-/- hTDP1 cells, no CPT, ATP luminescence, 48 h. Potency, µM (titrated, usually from 46.2 µM), inactives show at the highest dose activity change, negative = growth inhibition, actives largely listed as inhibitors. 420,000 compounds, 15% hits; note: potency is the fitted concentration of half-maximal effect; nearly all actives have a fitted effect of over 55% in size
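Seeded 400 DT40-hTDP1 cells/well (vehicle DMSO, no 20 nM CPT); pinned compounds; ≥48 hr at 37 °C; CellTiter-Glo luminescence as viability measure.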
HT1080NT lethal: kills 2HG-producing HT-1080-NT fibrosarcoma cells; AID 686970; 360,000 compounds, 1.6% hits; Potency, µM (series often up to 46.1 µM), inactives show at the top dose activity, negative = less viability, actives largely listed as cytotoxic; HT-1080-NT fibrosarcoma viability, CellTiter-Glo ATP luminescence, 48 h;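 note: NT is the 2HG producing partner of a matched IDH1 knockdown line; potency is the fitted concentration of half-maximal effect; 0% = DMSO-treated cells and -100% = media-only wells without cells; nearly all actives have a fitted effect of over 55% in size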
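Fibrosarcoma NT cells, 750 per well in 5% FBS RPMI, were exposed to compound for 48 hours. Viability: CellTiter-Glo luminescence.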
uPA generation: blocks generation of uPA at the cell surface; Potency, µM (series often up to 38.3 µM), without a hit: at the highest dose activity change, negative = inhibition, most hits filed as inhibitors; cell surface uPA generation assay, qHTS; 330,000 compounds, 0.31% hits; active = well fitted inhibition curve with a large enough effect; inconclusive = small, poorly fitted or top-dose-only effect; inactive = no such curve, though single readings can be large or run the other way; tested in mouse RAW 264.7 cells; note: potency is the fitted concentration of half-maximal effect; nearly all actives have a fitted effect of over 55% in size
DT40 TDP1 CPT: DT40-hTDP1 cell growth loss with CPT; AID 686979; chicken DT40 Tdp1-/-;hTDP1 cells + 20 nM CPT, ATP luminescence, 48 h; Potency, µM (doses to about 46.2 µM), without a hit: top-dose activity change, negative = growth inhibition, most hits filed as inhibitors; 420,000 compounds, 12% hits; note: potency is the fitted concentration of half-maximal effect; nearly all actives have a fitted effect of over 55% in size
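Chicken DT40 Tdp1-/- cells complemented with human TDP1, 400 cells/well, exposed to compounds plus 20 nM camptothecin for at least 48 h at 37 C; viability read as ATP content by CellTiter-Glo luminescence.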
HT1080 IDH1KD tx: toxicity to HT-1080 IDH1 knockdown cells (counter line). 360,000 compounds, 2% hits. AID 686971. HT-1080 IDH1 knockdown viability, ATP luminescence, 48 h. Potency, µM (titrated, usually from 46.1 µM), for inactives: at the top dose activity, negative = toxicity, most hits filed as cytotoxic;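 note: potency is the fitted concentration of half-maximal effect; 0% = DMSO wells and -100% = cell-free medium wells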
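Knockdown cells (IDH1KD HT-1080) received compounds 2 h after plating at 750 cells/well and were kept 48 h at 37 °C in 5% FBS RPMI. A CellTiter-Glo luminescence read gave % activity for curve fitting.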
IL1B secr inh: inhibitors of inflammasome signaling (IL-1 beta secretion); THP-1 LPS/ATP IL-1B secretion, AlphaLISA, 16 h; active compounds read low; activity change, % at 57.5 µM; 360,000 compounds, 4.7% hits; AID 743279; in the data active = activity change below about -50%; inconclusive = mostly about -30% to -49%
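Secreted IL-1B measured by AlphaLISA bead assay after 16 h compound exposure of THP-1 cells; compounds (final up to 57.5 uM) added 1 h before LPS (250 ng/mL) and ATP (1.25 mM) stimulation; lower signal means less secretion.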
* marks the source's active call; other numbers are inactive results; ? = inconclusive; nt = not tested or not shown; [ ] = remark or other dose. Unless noted, calls come from the whole dose curve; as a rule, active = well fitted curve in the direction sought with a large enough effect; inconclusive = small, poorly fitted or top-dose-only effect, or another doubt; inactive = no such curve, though single readings can be large; an effect the other way counts as inactive or inconclusive. Unless noted, % is set by controls: 0 for no effect and ±100 for the full control effect.

SMILES | DT40 TDP1 no CPT | HT1080NT lethal | uPA generation | DT40 TDP1 CPT | HT1080 IDH1KD tx | IL1B secr inh
CCOc1ccc(OCC)c(NC(=O)C2CCN(S(=O)(=O)c3c(C)[nH]c(=O)[nH]c3=O)CC2)c1 | ? | -2% | 0% | 18µM* | 0% | 11
CCOc1cc(CNC(=O)c2ccc(Cn3c(=O)c4cccn4c4cccnc43)cc2)ccc1OC | ? | nt | nt | -28% | nt | nt
O=C(Nc1cc(Cl)cc(Cl)c1)C(c1ccccc1)N1CCCCC1 (configuration not stated) | ? | -3% | 22% | 21µM* | -23% | ?
CCOc1ccccc1NC(=O)Cn1c(=O)n(CCC(=O)NCc2ccc3c(c2)OCO3)c(=O)c2ccccc21 | 12µM* | nt | nt | ? | nt | nt
CCOC(=O)c1c(NC(=O)COc2ccc(Cl)cc2Cl)sc2c1CCCCC2 | -16% | nt | nt | -4% | nt | nt
O=C(NC(Nc1nc2ccc([N+](=O)[O-])cc2s1)(C(F)(F)F)C(F)(F)F)c1ccccc1Cl | 0.18µM* | 3.3µM* | ? | 0.33µM* | 2.9µM* | -69*
COc1ccccc1S(=O)(=O)N1CCN(c2nc(-c3cccs3)nc3ccccc23)CC1 | 7.9µM* | 7% | nt | 10µM* | 0% | nt
COc1ccc(-n2nnnc2C2(C)CCC(=O)N2Cc2ccccc2)cc1 (configuration not stated) | 8% | 20% | nt | 20% | 12% | 0
Cc1ccc(-n2nc(C)c3c(C(=O)NCc4ccccc4)cc(C4CC4)nc32)cc1 | -21% | nt | nt | -18% | nt | nt
O=C(NCc1cccnc1)c1ccc(COc2ccccc2Br)cc1 | ? | -5% | -1% | 7% | -25% | -87*
COc1cccc(C(=O)NCC(=O)N2CCN(c3ccc(C(F)(F)F)cn3)CC2)c1 | 4.1µM* | -20% | -2% | 7.3µM* | -17% | 20
COCCn1c(SCC(=O)Nc2cc(C)on2)nc2c(c1=O)SCC2 | -29% | 2% | 3% | 7% | 1% | 4
CCOC(=O)C(NC(=O)c1ccccc1)(OCc1ccc(F)cc1)C(F)(F)F (configuration not stated) | 18µM* | -8% | 4% | -27% | -4% | -5
O=C(OCC(=O)N1CCOCC1)c1cnc(Cl)c(Cl)c1 | 0% | 6% | -8% | -11% | 6% | 0
O=C(c1ccccc1-n1cccn1)N1CCc2c([nH]c3ccccc23)C1c1ccccn1 (configuration not stated) | 10µM* | -28% | 4% | 10µM* | -5% | -11
OC(c1ccccc1)(c1nc(-c2ccc3c(c2)OCO3)cs1)C(F)(F)F (configuration not stated) | ? | ? | nt | ? | ? | -5
O=C(CSCc1cnn(-c2ccccc2)c1-n1cccc1)NCc1cccs1 | ? | -7% | 6% | -5% | 1% | 4
COc1ccccc1CNc1nc(Nc2ccccc2OC)c2sccc2n1 | 4.6µM* | 17% | nt | 5.8µM* | 5% | 7
Cc1ccc2c(c1)[C@H]1[C@H](CO2)[C@H](c2ccccc2)[C@]2(C)C(=O)Nc3ccc(Cl)cc3C(=O)N12 | 15µM* | -17% | ? | ? | ? | ?
Cc1cc(=O)[nH]c(SCC(=O)C23CC4CC(CC(C4)C2)C3)c1C#N | 18µM* | ? | nt | 8.2µM* | ? | ?
Cc1c(CNC(=O)c2nn3c(c2Cl)NC(c2ccccc2)CC3C(F)(F)F)cnn1C (configuration not stated) | ? | -6% | -2% | ? | 6% | 14
Cc1nc2c(C(=O)NCc3ccccc3)cnn2c(C)c1Cc1ccc(F)cc1 | 8.2µM* | nt | nt | 7.3µM* | nt | nt
CNc1ncnc2ccc(-c3ccccc3OC)cc12 | 21µM* | nt | nt | ? | nt | nt
O=c1c2ccccc2nc(/C=C/c2ccc(O)cc2)n1CCc1ccccc1 | 8.2µM* | ? | -4% | 7.3µM* | ? | -27
CC(=O)NC1=NN(C(C)=O)C(C)(c2ccc(C)o2)S1 (configuration not stated) | 0% | 3% | 1% | 22% | -1% | 6
SMILES | DT40 TDP1 no CPT | HT1080NT lethal | uPA generation | DT40 TDP1 CPT | HT1080 IDH1KD tx | IL1B secr inh
CN(Cc1ccccc1)Cc1nc2scc(-c3ccccc3)c2c(=O)[nH]1 | ? | -5% | -1% | 13µM* | 0% | -4
Cc1ccc(-n2nc3c(c2NC(=O)c2ccco2)CS(=O)C3)cc1 (configuration not stated) | -37% | -5% | 1% | ? | -1% | 8
CCOc1ccc(NC(=O)Cn2c(=O)n(CCCCC(=O)NCc3ccc4c(c3)OCO4)c(=O)c3ccccc32)cc1 | -24% | nt | nt | ? | nt | nt
O=c1[nH]c(CSc2ncccn2)nc2c1cnn2-c1ccccc1 | -20% | -1% | -2% | -26% | 1% | -1
CN(C)C(=O)c1ccc(NC(=O)c2cccc(S(=O)(=O)N3CCCc4ccccc43)c2)cc1 | 16µM* | ? | -1% | 23µM* | -24% | -26
Cc1cccc(NC(=O)CSc2nncn2C)c1 | 12% | nt | nt | -11% | nt | nt
O=c1c2c(-c3ccccc3)csc2nc2c3ccccc3c(NCCN3CCOCC3)nn12 | 5.2µM* | 15µM* | -7% | 8.2µM* | 10µM* | -101*
OCCN(CCO)c1ncnc2c1sc1nc(N3CCOCC3)c3c(c12)CCCC3 | 18µM* | -18% | -11% | 16µM* | -14% | 1
COc1ccc2nc(NC(=O)c3ccc(NC(=O)C4CCCO4)cc3)sc2c1 (configuration not stated) | ? | 1% | 4% | ? | -3% | -2
Cn1c(CC(=O)Nc2ccccc2)cc2ccccc21 | ? | -7% | 4.5µM* | 7.3µM* | -13% | 34
CCn1c(CN2CCOCC2)nc2cc(NC(=O)c3ccc([N+](=O)[O-])cc3)ccc21 | -24% | nt | nt | -21% | nt | nt
COc1ccc(NC(=O)c2cc(-c3sc(NC(=O)c4ccccc4)nc3C)n(-c3ccc(Br)cc3)n2)cc1 | -23% | -2% | nt | 3% | -1% | -7
Cn1ccnc1SCC(=O)Nc1nc2c(F)c(F)c(F)cc2s1 | ? | 11% | 8% | ? | 7% | -5
O=C(CSc1nc(=O)n(Cc2ccccn2)c2c1CCC2)Nc1ccccc1 | -22% | nt | nt | 0% | nt | nt
CC1CCC2(CC1)NC(=O)N(Cc1cccc(C(F)(F)F)c1)C2=O (configuration not stated) | ? | -5% | -3% | 18µM* | -17% | 24
